Source: PubChem
The list is not random: actives were taken first. Their share in the collection is about 1.2%.
TcdB inh: inhibitors of Clostridioides difficile toxin B glycohydrolase | P18177 | TcdB glycohydrolase enzymatic assay, plate reader | 350,000 tested, 0.24% active | inhibition, % at 9.99 µM; in the data active = inhibition above about 10%
Y pestis TopoI: inhibitors of Yersinia pestis topoisomerase I | AID 504884 | activity, % at 10 µM | 360,000 tested, 0.064% active | Y. pestis Topo-I cleavage product accumulation, plate reader; in the data active = activity above about 50%, passing the limit was not always enough
Mtb BioA inh: blocks M. tuberculosis BioA enzyme activity | inhibition, % at 9.99 µM | 360,000 tested, 0.096% active | purified M. tuberculosis BioA enzyme, plate reader; in the data active = inhibition above about 40%
DUSP3 inh: blocks human VHR1 dual specificity phosphatase; 290,000 tested, 0.52% active; AID 1654; inhibition, % at 13.3 µM; P51452; recombinant VHR phosphatase, pNPP absorbance; in the data active = inhibition above about 50%
PfHsp40 yeast: rescue of PfHsp40-mediated yeast toxicity. S. cerevisiae expressing PfHsp40, growth rescue, ATP luminescence. AID 504582. 340,000 tested, 0.68% active. growth rescue, % at 12.5 µM; in the data active = growth rescue above about 28%, passing the limit was not always enough;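 also: yeast W303a lacking pdr1 and pdr3 grown in galactose medium; growth measured after three days at 30 °C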
BH1578 lux ind: inducers of Vibrio cholerae quorum light production without autoinducers; V. cholerae BH1578 lux reporter, luminescence, 6 h; activation, % at 18.7 µM; 350,000 tested, 0.16% active; in the data active = activation mostly above about 9.7%, no sharp cut-off
An asterisk follows results filed as active; i = inactive; ? = inconclusive; . = no result given.

SMILES	TcdB inh	Y pestis TopoI	Mtb BioA inh	DUSP3 inh	PfHsp40 yeast	BH1578 lux ind
CC(C)(C)NC(=O)C(c1ccncc1)N(Cc1ccc(F)cc1)C(=O)c1ccc(-c2ccccc2)[nH]1 (stereo not drawn)	1	18	.	4	66*	0
O=C(N[C@@H](Cc1ccccc1)C(=O)CCl)OCc1ccccc1	0	10	1	.	320*	-1
Cc1ccccc1N1CCN(CC(=O)Nc2nc(C)c(C(=O)N(C)C)s2)CC1	0	-8	1	-1	0	i
CCOC(=O)C1CCN(C(C(=O)Nc2ccc3c(c2)OCCO3)c2ccccc2)CC1 (stereo not drawn)	.	33	0	53*	0	.
O=C(OCC(=O)N1CCN(S(=O)(=O)c2ccc(Cl)cc2)CC1)c1cccc(OC(F)F)c1	-2	37	-2	.	-1	-3
O=C(/C=C/c1ccc(F)cc1)OCC(=O)c1ccc[nH]1	2	8	-2	.	0	1
Nc1nc(Cl)cc(NCCc2ccc(O)cc2)n1	14*	-6	.	12	0	i
O=C(NCc1ccncc1)[C@@H]1CCCN1C(=O)[C@@H]1CCCN1	12*	.	.	.	.	.
Cc1scc(C(=O)N2CCN(c3ccc(Cl)cc3)CC2)c1C	11*	35	-1	5	6	i
CN(C)c1ccc(CN(C(=O)c2ccc(Cl)c([N+](=O)[O-])c2)C2CCS(=O)(=O)C2)cc1 (stereo not drawn)	-4	17	.	27	0	0
CC1CC(C)CN(C(=O)Cn2c(-c3nonc3N)nc3ccccc32)C1 (stereo not drawn)	.	-5	0	27	0	0
CCCCN(c1nc2ccccc2nc1Cl)S(=O)(=O)c1ccc(C)cc1	1	55*	.	.	-1	-1
CCOC(=O)CNc1nc(C(C)(C)C)nc2c1nnn2Cc1ccccc1	1	59*	-1	20	1	2
Cc1ccc(OCC(=O)NC(=S)Nc2ccc(S(=O)(=O)Nc3cc(C)on3)cc2)c(Br)c1	1	-4	0	27	73*	.
NC(=O)c1ccc2c(=O)c(O)c(-c3cc(Cl)c(N)c(Cl)c3)[nH]c2c1	13*	-9	0	9	-2	i
CC(=O)C1=C(O)C(=O)N(c2ccc(O)cc2)C1c1ccc([N+](=O)[O-])cc1 (stereo not drawn)	3	5	2	-5	-1	-2
CCN1C(=O)CC(N2CCN(c3ccc(C(=O)c4ccncc4)cc3)CC2)C1=O (stereo not drawn)	.	-1	-1	19	0	-3
COc1ccccc1NC(=O)C1CCN(c2ncccn2)CC1	.	-1	1	7	-1	0
CCc1ccccc1NC(=O)c1cc(C)no1	1	-3	-1	-15	0	i
O=C(Nc1cc(Cl)cc(Cl)c1)C1CCCC1	-8	-13	-1	33	70*	0
CCOC(=O)C1CCN(C(=O)c2cccc(N3C(=O)NC4CC3(C)Oc3ccc(C)cc34)c2)CC1 (stereo not drawn)	-2	10	1	6	0	0
COc1cc(-c2ccc(=O)[nH]n2)ccc1OC(F)F	1	-5	-3	30	43*	0
O=C(O)c1cc[c]([Hg][Cl])cc1	.	-4	4	.	575*	i
Cc1cc(N/N=C/c2cccc(Cl)c2)nc(-n2nc(C)cc2C)n1	1	-9	0	-2	1	1
Cc1cc(C)c2nc(C)cc(N/N=C/c3ccc(O)cc3)c2c1	16*	-5	-2	11	-1	1
SMILES	TcdB inh	Y pestis TopoI	Mtb BioA inh	DUSP3 inh	PfHsp40 yeast	BH1578 lux ind
Cc1c(NC(=S)NC(=O)c2ccco2)c(=O)n(-c2ccccc2)n1C	.	5	0	7	0	i
Cc1ccc(CSc2nc3c(c(N(C)C)n2)CCCC3)cc1	.	59*	-1	17	1	i
CC1CCCC(C)N1C(=O)c1ccc2c(c1)S(=O)(=O)c1ccccc1C2=O (stereo not drawn)	0	26	0	-3	70*	-6
CC(C)Cn1c(N)c(C(=O)COC(=O)C2Cc3ccccc3CN2S(C)(=O)=O)c(=O)n(C)c1=O (stereo not drawn)	3	5	-1	.	50*	5
O=C(Nc1ccc(C(F)(F)F)cc1)N[C@@H]1CC[C@@H](CC(=O)N2CCCCC2)O[C@@H]1CO	-2	.	-2	.	.	.
Cc1ccccc1C(=O)N1CCC(C(=O)N2CCN(c3ncccn3)CC2)CC1	4	5	-2	.	-1	-2
Cc1csc(NC(CO)c2nc3ccccc3n2CCOCCO)n1 (stereo not drawn)	0	2	-2	.	0	0
CC(C)COC(=O)c1ccccc1C(=O)OCC(C)C	0	3	-1	26	0	0
O=C(C1CC1)N1CCN(c2ccc(O)cc2)CC1	1	1	2	56*	1	i
O=C(N/N=C/c1ccc(O)cc1)c1csc2ccccc12	.	-5	0	16	0	18*
CC(C)NC(=O)COc1ccc(S(=O)(=O)N2CCCC2)cc1	0	-14	-1	-16	0	i
COc1ccc(-c2nn(-c3ccccc3)cc2C(=O)N(C)C)cc1	0	9	1	53*	1	1
O=C(C1CCCC1)N1CC(=O)N2[C@H](C1)[C@@H](c1ccc(C#Cc3cccc(F)c3)cc1)[C@@H]2CO	1	.	.	.	.	.
CCN1/C(=C/c2ccc3cc(C)ccc3[n+]2CC)Sc2cc(C)ccc21	1	-3	3	12	-3	i
Cc1cccn2c(=S)[nH]nc12	16*	8	0	.	?	-7
Cc1cn([C@H]2C[C@H](N=[N+]=[N-])[C@@H](CO)O2)c(=O)[nH]c1=O	1	-2	-1	16	-1	35*
Cc1nnc(SCC(=O)N2CCCC2)n1-c1ccc(F)cc1	1	-4	1	.	-1	i
S=c1[nH]c2cc3ccccc3cc2[nH]1	0	-9	.	20	0	0
O=C(/C=C/c1cccc(Cl)c1)Nc1ncccn1	.	1	.	0	-1	0
COc1ccc(-c2sc3cc(OC)c(OC)cc3c2C#CCCO)cc1	0	11	1	.	0	-4
O=C(O)c1ccccc1C(=O)c1ccc2c(c1)N(Cc1cccc(F)c1)C(=O)CO2	21*	-5	.	2	-1	-1
Cc1c(N(C)S(=O)(=O)c2cc(C(=O)N3CCCC3)ccc2Cl)c(=O)n(-c2ccccc2)n1C	-1	2	-1	53*	-1	i
O=C1C(Cc2ccccc2)Nc2ncnc(N3CCc4ccccc4C3)c2N1Cc1ccc(Cl)cc1 (stereo not drawn)	.	11	-2	.	38*	i
Cc1ccc(-n2c(SCC(=O)NNC(=S)Nc3ccccc3)nc3ccccc3c2=O)cc1	.	7	-2	-14	17	0
COc1ccc(CNC(=O)COC(=O)c2c[nH]c(=O)[nH]c2=O)cc1OC	.	2	-2	32	34*	-1
COc1ccc(-c2cn3cc(C(=O)NN)ccc3n2)cc1	0	-3	.	31	-1	0
